± gives the standard deviation of the averaged measurements.
Tests used:
Conditions in all cases: concentration: 10 µM; 24 h
HCC1569 [1] = assay: cell number relative to DMSO (% of DMSO); higher = more cells (less growth inhibition / toxicity)
Method in brief: (§1)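 After 24 h at 37 °C with compounds at 10 µM, in triplicate, HCC1569 and TDF cells were fixed with 3.7% formaldehyde. Immunostaining used a rabbit anti-H1.0 antibody and an AlexaFluor 647 secondary, with DAPI, and six fields per well were imaged at ×10. H1.0 nuclear intensity or cell number is presented as percent of the plate control, from the median of replicates, with HCC1569 values smoothed for positional effects.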

TDF [2] = assay: as above
Method in brief: as §1

TDF [3] = assay: H1.0 immunofluorescence intensity relative to DMSO (% of DMSO); higher = stronger H1.0 induction, active = 120 or more
Method in brief: as §1

HCC1569 [4] = assay: H1.0 immunofluorescence intensity relative to DMSO (% of DMSO); higher = stronger H1.0 induction, active = 140 or more
Method in brief: as §1
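For H1.0 immunofluorescence intensity relative to DMSO in this document: TDF is a line of transformed human dermal fibroblasts of mesenchymal origin.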
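For cell number relative to DMSO in this document: TDF denotes transformed human dermal fibroblasts of mesenchymal origin.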

Compound | cell number (HCC1569 [1]) | cell number (TDF [2]) | H1.0 immunofluorescence intensity (TDF [3]) | H1.0 immunofluorescence intensity (HCC1569 [4])
CN(C)C(=O)C(CCN1CCC(O)(c2ccc(Cl)cc2)CC1)(c1ccccc1)c1ccccc1.Cl [Loperamide hydrochloride] | 84.8 | 88.6 | 102 (inactive) | 122 (inactive)
Nc1ncnc2c1ncn2C1OC(COP(=O)(O)CP(=O)(O)OP(=O)([O-])[O-])C(O)C1O.[Li+].[Li+] (stereo not drawn) [alpha,beta-Methylene adenosine 5'-triphosphate dilithium] | 102 | 109 | 87.9 (inactive) | 96.4 (inactive)
CC1=NN=C(c2ccc(N)cc2)c2cc3c(cc2C1)OCO3.Cl | 97.4 | 95.2 | 106 (inactive) | 104 (inactive)
CC(C)(C)NCC(O)c1cc(Cl)c(N)c(Cl)c1 (configuration not stated) [Clenbuterol] | 99.5 | 103 | 95.2 (inactive) | 118 (inactive)
O=C1C=C2C=CC3CC2(O1)C1CCCCN31 (configuration not stated) [Securinine] | 87.8 | 76.4 | 102 (inactive) | 99.9 (inactive)
CC1CN(C2CCC(C#N)(c3ccc(F)cc3)CC2)CCC1(C(=O)O)c1ccccc1.Cl (configuration not stated) [Levocabastine.HCl] | 102 | 103 | 102 (inactive) | 115 (inactive)
CCn1cc(C(=O)O)c(=O)c2cc3c(cc21)OCO3 [Oxolinic acid] | 100 | 109 | 104 (inactive) | 101 (inactive)
O=[N+]([O-])C=Cc1ccc2c(c1)OCO2 [Syk Inhibitor III] | 37.1 | 33.2 | 122 (active) | 99.6 (inactive)
CC(=O)OC1C(c2ccc(=O)oc2)C2(C)CCC3C(CCC4CC(O)CCC43C)C23OC13 (configuration not stated) [Cinobufagin] | 53.5 | 42.2 | 115 (inactive) | 99.5 (inactive)
Cc1ccc2c(c1)C1(CCN(CCc3nc(-c4ccccc4)oc3C)CC1)OC(=O)N2 | 85.9 | 91.1 | 107 (inactive) | 123 (inactive)
CC(N)Cc1c[nH]c2ccc(O)cc12.O=C(O)C=CC(=O)O (stereo not drawn) [alpha-Methyl-5-hydroxytryptamine maleate] | 99.8 | 104 | 90.3 (inactive) | 87.9 (inactive)
C#C[C@]1(O)CC[C@H]2[C@@H]3CC[C@H]4Cc5nc6nc7ccccc7n6cc5C[C@]4(C)[C@H]3CC[C@@]21C | 74.8 | 88.1 | 99 (inactive) | 145 (active)
O=C(Oc1ccc([N+](=O)[O-])cc1)N1CCN(Cc2cccc(Oc3ccccc3)c2)CC1 [4-nitrophenyl 4-(3-phenoxybenzyl)-1-piperazinecarboxylate] | 97.4 | 104 | 101 (inactive) | 105 (inactive)
CCCCCCC(=O)CCCCCCC=CCC(O)C(O)C(N)(CO)C(=O)O (configuration not stated) [Myriocin] | 100 | 92.4 | 99.4 (inactive) | 87.9 (inactive)
CC1CCC2N(C1)CC1C3CC4C(CC(=O)C5CC(O)CCC54C)C3CCC1C2(C)O (configuration not stated) [Imperialine] | 102 | 88.5 | 97.1 (inactive) | 92.1 (inactive)
C=CCN1CCC23c4c5ccc(O)c4OC2C(=NN=C2CCC4(O)C6Cc7ccc(O)c8c7C4(CCN6CC=C)C2O8)CCC3(O)C1C5.Cl.Cl (configuration not stated) [Naloxonazine dihydrochloride] | 77.5 | 62.9 | 126 (active) | 121 (inactive)
NC1(C(=O)O)CCC(C(=O)O)C1 (mixture of isomers) | 104 | 106 | 96.5 (inactive) | 95.1 (inactive)
Br.CCCN(CCC)C1CCc2ccc(O)cc2C1 (stereo not drawn) [R-(+)-7-Hydroxy-DPAT hydrobromide] | 99.8 | 110 | 103 (inactive) | 101 (inactive)
COc1ccccc1CN[C@H]1C2CCN(CC2)[C@H]1C(c1ccccc1)c1ccccc1 | 95.3 | 97.3 | 105 (inactive) | 125 (inactive)
CCCCCC(C=CC=CCC=CCC=CCCCC(=O)O)OO (configuration not stated) | 106 | 100 | 96.4 (inactive) | 113 (inactive)
CNC1CC2OC(C)(C1OC)n1c3ccccc3c3c4c(c5c6ccccc6n2c5c31)C(=O)NC4 (configuration not stated) [Staurosporine, Streptomyces sp.] | 56.3 ± 58 | 47.9 ± 67 | 149 (active) | 84.1 (inactive)
O=C(O)C1CCN1 [L-azetidine-2-carboxylic acid] | 100 | 103 | 92.3 (inactive) | 92 (inactive)
NC(=O)c1cc(N2CC2)c([N+](=O)[O-])cc1[N+](=O)[O-] | 96.1 | 94 | 89.4 (inactive) | 91.7 (inactive)
COCC1OC(=O)c2coc3c2C1(C)C1=C(C3=O)C2CCC(=O)C2(C)CC1OC(C)=O (configuration not stated) [Wortmannin from Penicillium funiculosum] | 41.7 | 100 | 89.5 (inactive) | 153 (active)

Compound | cell number (HCC1569 [1]) | cell number (TDF [2]) | H1.0 immunofluorescence intensity (TDF [3]) | H1.0 immunofluorescence intensity (HCC1569 [4])
CC1=CC(=O)c2c(O)cccc2C1=O [Plumbagin] | 39 | 46.8 | 109 (inactive) | 326 (active)
CC1=C2C(=O)C3C(CC=C4CC(O)CCC43C)C2CCC12OC1CC(C)CNC1C2C (configuration not stated) [Jervine] | 97.9 | 104 | 94.3 (inactive) | 92 (inactive)
CC(=O)C1=C(O)C2C3c4c[nH]c5cccc(c45)CC3C(C)(C)N2C1=O (configuration not stated) [Cyclopiazonic acid] | 95.5 | 90.8 | 100 (inactive) | 101 (inactive)
CCCCCC=CCC=CCC=CCC=CCCCCCC(=O)NCCO [Anandamide (22:4,n-6)] | 102 | 104 | 102 (inactive) | 98.3 (inactive)
CCCCCC=CCC=CCC=CC=CC(CCCC(=O)O)OO (configuration not stated) | 101 | 100 | 98.5 (inactive) | 106 (inactive)
CN1CC(NS(=O)(=O)N(C)C)CC2c3cccc4c3c(cn4C)CC21.Cl (configuration not stated) [Mesulergine hydrochloride] | 101 | 100 | 93.4 (inactive) | 94.2 (inactive)
CC=C1CN2CCC34C(=C(CC=O)C1CC23)Nc1ccccc14 (configuration not stated) [Norfluorocurarine] | 100 | 104 | 97.8 (inactive) | 96.3 (inactive)
COC(=O)N1CCN(C(=O)Cc2ccc(Cl)c(Cl)c2)C(CN2CCCC2)C1.O=C(O)C=CC(=O)O (configuration not stated) | 100 | 102 | 97.7 (inactive) | 95.7 (inactive)
CN(C)C1C(=O)C(C(N)=O)=C(O)C2(O)C(=O)C3=C(O)c4c(O)cccc4C(C)(O)C3CC12 (configuration not stated) [Tetracycline] | 104 | 109 | 101 (inactive) | 95.2 (inactive)
CC(=O)OCC1=C(C(=O)[O-])N2C(=O)C(NC(=O)CCCC(N)C(=O)[O-])C2SC1.[Zn+2] (configuration not stated) [Cephalosporin C zinc salt] | 101 | 101 | 97.3 (inactive) | 90.8 (inactive)
CC(C)(C)c1o[nH]c(=O)c1CC(N)C(=O)O (configuration not stated) | 98.3 | 104 | 90 (inactive) | 95 (inactive)
C[N+]1([O-])C2CCC1CC(OC(=O)C(CO)c1ccccc1)C2.Cl (configuration not stated) | 97.9 | 107 | 92.4 (inactive) | 85 (inactive)
CCn1cc(C(=O)[O-])c(=O)c2ccc(C)nc21.[Na+] [Nalidixic acid sodium] | 107 | 107 | 86 (inactive) | 92.4 (inactive)
COc1cc(C2c3cc4c(cc3C(O)C3COC(=O)C23)OCO4)cc(OC)c1O (configuration not stated) [4'-Demethylpipodophyllotoxin] | 59.6 | 12.7 | 157 (active) | 132 (inactive)
CCC(C(=O)O)C1CCC(C)C(C(C)C(O)C(C)C(=O)C(CC)C2OC3(C=CC(O)C4(CCC(C)(C5CCC(O)(CC)C(C)O5)O4)O3)C(C)CC2C)O1 (configuration not stated) [Salinomycin] | 87.1 | 87.7 | 111 (inactive) | 110 (inactive)
CC(C)(C)C1(O)CC2OC(=O)CC23C(=O)OC2OC(=O)C(O)C231 (configuration not stated) [Bilobalide] | 99.9 | 109 | 96.7 (inactive) | 97.2 (inactive)
CC(C)(OO)c1ccccc1 [Cumene hydroperoxide] | 101 | 113 | 105 (inactive) | 99.6 (inactive)
Cc1c(C(=O)Nc2cccc(C(F)(F)F)c2)cc(-c2ccccc2)n1CCCN1CCOCC1 | 92.8 | 94.3 | 95 (inactive) | 115 (inactive)
COC(C(=O)C(O)C(C)O)C1Cc2cc3cc(OC4CC(OC5CC(O)C(OC)C(C)O5)C(OC(C)=O)C(C)O4)c(C)c(O)c3c(O)c2C(=O)C1OC1CC(OC2CC(OC3CC(C)(O)C(OC(C)=O)C(C)O3)C(O)C(C)O2)C(O)C(C)O1 (configuration not stated) [Chromomycin A3] | 42.1 | 19.4 | 175 (active) | 196 (active)
C[N+]1(C)CCOC(O)(c2ccc(-c3ccc(C4(O)C[N+](C)(C)CCO4)cc3)cc2)C1.[Br-].[Br-] (configuration not stated) [Hemicholinium-3] | 100 | 106 | 92 (inactive) | 87.8 (inactive)
CC12CCC3C(CCC4=C(O)C(=O)CCC43C)C1CCC2=O (configuration not stated) [4-Androsten-4-ol-3,17-dione] | 102 | 96.7 | 93.4 (inactive) | 89.7 (inactive)
CC12CCC3C(CCC4=CC(=O)CCC43C)C1CCC2=O (configuration not stated) [4-Androstene-3,17-dione] | 95.3 | 113 | 101 (inactive) | 90 (inactive)
Cc1c2ccncc2c(C)c2c1[nH]c1ccccc12 [Ellipticine] | 69.4 ± 8.6 | 39.3 ± 6.6 | 104 (inactive) | 194 (active)
Br.CC1NCCc2cc(O)c(O)cc21 (configuration not stated) | 100 | 93.9 | 105 (inactive) | 94.9 (inactive)

From the supplement of paper PMC7156485
